The test system of test [1] is Human papillomavirus type 1a protein E7 (residues 44-93). Put plainly: small molecules binding HPV E7 44-93 – biochemical, small-molecule microarray, residues 44-93, 635 nm fluorescence, primary screen (AID 1108).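 Further: E7 fragment applied at 1 µg/mL in TBST for 1 h at 4 C; score combines spot fluorescence with its signal to noise ratio.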 As to conditions: fluorescence 635 nm, higher = more signal.
Test [2] is described as follows: hepatitis C replication reporter changes, two-sided – Huh7 cells, luciferase reporter, HCV replication inhibitor project, primary screen (AID 1109).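 Further: huh7 hepatoma cells harbouring a luciferase neomycin HCV replicon reporter; luciferase luminescence as measure of HCV replicon replication; test concentration not given here.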 As to conditions: Huh7 HCV replicon luciferase reporter, 48 h; higher = more signal. (In general: In a reporter assay the amount or activity of a reporter protein is the signal.)
The target of test [3] is Left-right determination factor 2 (Homo sapiens) (UniProt O00292). Put plainly: small molecules binding LEFTY2 protein – biochemical, small-molecule microarray, 635 nm fluorescence scan, primary screen (AID 1110). The conditions noted are these: higher = more signal.
Left-right determination factor 2 (Homo sapiens), sequence (O00292 whole entry, looked up): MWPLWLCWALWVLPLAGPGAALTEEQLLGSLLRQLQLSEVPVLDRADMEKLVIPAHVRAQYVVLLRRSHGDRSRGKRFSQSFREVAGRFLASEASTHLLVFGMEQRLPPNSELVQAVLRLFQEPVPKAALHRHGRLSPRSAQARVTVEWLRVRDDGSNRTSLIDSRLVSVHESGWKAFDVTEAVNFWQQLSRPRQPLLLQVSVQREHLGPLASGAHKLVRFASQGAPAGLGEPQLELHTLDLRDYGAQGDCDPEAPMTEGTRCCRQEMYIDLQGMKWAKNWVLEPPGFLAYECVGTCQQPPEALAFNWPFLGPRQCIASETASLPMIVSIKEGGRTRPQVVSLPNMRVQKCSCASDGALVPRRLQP
Test [4] deals with Calmodulin-1 (Homo sapiens) (UniProt P0DP23). Briefly: small molecules binding calmodulin-1 with EGTA – biochemical, small-molecule microarray, Cy5-labelled CALM1, profiling panel (AID 1111).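 Further: labelled calmodulin applied in Tris saline Tween buffer holding calcium plus EGTA and DTT.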 The conditions noted are these: Cy5-CALM1 binding fluorescence, higher = more signal.
Test [5] has the same target. Briefly: small molecules binding Ca-loaded calmodulin-1 – biochemical, small-molecule microarray, Cy5-labelled CALM1, plus calcium, artefact control for SMM control-protein annotation, profiling panel (AID 1112).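 Further: score merges spot fluorescence with signal to noise from triplicate slides.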 The conditions noted are these: Cy5-CALM1 binding fluorescence, higher = more signal.
The nature of test [6]: probe aWnt5a binding to arrayed compounds – biochemical, biotinylated probe, 635/667 nm fluorescence, primary screen (AID 1113).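 Further: score merges 667 nm fluorescence intensity with signal-to-noise per printed feature.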 As to conditions: small-molecule microarray, higher = more signal.
Test [7] can be described thus: probe aShh binding to arrayed compounds – biochemical, biotinylated probe, 635/667 nm fluorescence, primary screen (AID 1114).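 Further: probe is biotin-labelled aShh protein from a stem cell growth factor screen; measures binding of labelled protein to compounds printed on the slide; score merges feature fluorescence at 667 nm with signal-to-noise.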 As to conditions: small-molecule microarray, higher = more signal.
Test [8] in a line: probe aNog binding to arrayed compounds – biochemical, biotinylated probe, 635/667 nm fluorescence, primary screen (AID 1115).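 Further: probe is biotinylated aNog protein used at 0.15 µg/mL for 1 h at 4 C; z-score combines 667 nm fluorescence of each spot with its signal to noise.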 The conditions noted are these: small-molecule microarray, higher = more signal.
In test [9] the target is Torsin-1A-interacting protein 1 (Homo sapiens) (UniProt Q5JTV8). Briefly: compound microarray binding of lysate hLAP1 – cell lysate, small-molecule microarray, COS7 lysate, 635/667 nm fluorescence, primary screen (AID 1116). The conditions noted are these: 635 nm fluorescence, higher = more signal.
Torsin-1A-interacting protein 1 (Homo sapiens), sequence (Q5JTV8 whole entry, looked up): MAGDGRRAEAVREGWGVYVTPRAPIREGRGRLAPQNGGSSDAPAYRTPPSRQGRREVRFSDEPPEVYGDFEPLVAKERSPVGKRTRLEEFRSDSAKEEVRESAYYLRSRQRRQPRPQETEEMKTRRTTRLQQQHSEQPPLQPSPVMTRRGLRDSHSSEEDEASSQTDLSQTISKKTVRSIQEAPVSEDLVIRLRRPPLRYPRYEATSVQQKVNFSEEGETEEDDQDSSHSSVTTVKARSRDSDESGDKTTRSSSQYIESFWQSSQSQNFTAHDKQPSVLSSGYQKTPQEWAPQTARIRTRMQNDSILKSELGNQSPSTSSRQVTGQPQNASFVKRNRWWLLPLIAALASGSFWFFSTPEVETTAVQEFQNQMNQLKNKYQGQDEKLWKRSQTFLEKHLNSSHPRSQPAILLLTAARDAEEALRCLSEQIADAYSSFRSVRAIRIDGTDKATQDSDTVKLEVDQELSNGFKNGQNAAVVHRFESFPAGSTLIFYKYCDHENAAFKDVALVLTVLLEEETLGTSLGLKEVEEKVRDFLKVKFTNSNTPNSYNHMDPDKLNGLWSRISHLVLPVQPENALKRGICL
Test [10] addresses Alpha-bungarotoxin (Bungarus multicinctus) (UniProt P60615). Briefly: compounds binding labelled alpha-BTX control protein – biochemical, small-molecule microarray, Alexa647 label, 635/667 nm fluorescence, artefact control for SMM control protein annotation, profiling panel (AID 1117). As to conditions: alpha-BTX-A647 binding fluorescence, higher = more signal.
The target of another test is Albumin (Bos taurus) (UniProt P02769). Briefly: compounds binding labelled BSA control protein – biochemical, small-molecule microarray, Alexa647 label, 635/667 nm fluorescence, artefact control for SMM control protein annotation, profiling panel (AID 1118).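 Further: score merges 667 nm emission intensity and signal-to-noise per printed compound spot.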 The conditions noted are these: BSA-A647 binding, fluorescence 635 nm, higher = more signal.
Albumin (Bos taurus), sequence (P02769 whole entry, looked up): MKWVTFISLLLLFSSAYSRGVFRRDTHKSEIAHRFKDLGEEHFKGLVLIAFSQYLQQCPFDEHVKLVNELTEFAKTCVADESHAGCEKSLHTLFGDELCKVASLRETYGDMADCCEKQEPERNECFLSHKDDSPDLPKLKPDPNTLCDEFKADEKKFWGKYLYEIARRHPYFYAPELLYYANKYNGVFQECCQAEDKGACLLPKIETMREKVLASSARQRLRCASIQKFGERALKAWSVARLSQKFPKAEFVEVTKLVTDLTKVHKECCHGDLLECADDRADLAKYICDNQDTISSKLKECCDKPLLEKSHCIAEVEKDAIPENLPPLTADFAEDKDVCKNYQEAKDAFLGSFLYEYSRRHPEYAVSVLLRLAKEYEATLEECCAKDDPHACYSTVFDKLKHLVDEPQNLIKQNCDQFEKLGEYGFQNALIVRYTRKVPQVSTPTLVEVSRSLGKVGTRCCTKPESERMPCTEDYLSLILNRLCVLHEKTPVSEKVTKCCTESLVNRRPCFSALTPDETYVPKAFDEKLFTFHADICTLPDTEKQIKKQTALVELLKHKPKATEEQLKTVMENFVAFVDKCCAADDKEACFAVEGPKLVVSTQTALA
The nature of test [11]: probe aXIP binding to arrayed compounds – biochemical, NeuroSMM set, 635/667 nm fluorescence, primary screen (AID 1119).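 Further: probe is the protein aXip251-270 applied at 1 µg/mL to compound-printed slides; binding of probe to printed compounds measured as 667 nm fluorescence plus signal to noise.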 As to conditions: small-molecule microarray, higher = more signal, called active from +8 up or from −8 down.
Test [12] in a line: probe aNOTCH3 binding on compound microarray – biochemical, small-molecule microarray, 635/667 nm fluorescence, primary screen (AID 1120).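 Further: probe is a biotin-tagged antibody raised against NOTCH3 rather than NOTCH3 protein; score merges spot fluorescence near 667 nm with spot signal to noise.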 As to conditions: higher = more signal.
The nature of test [13]: probe aNOTCH2 binding on compound microarray – biochemical, small-molecule microarray, 635/667 nm fluorescence, primary screen (AID 1121).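 Further: score merges feature fluorescence read at 667 nm with its signal to noise.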 As to conditions: higher = more signal.
The target in test [14] is Carbonic anhydrase 2 (Homo sapiens) (UniProt P00918). Put plainly: compounds binding carbonic anhydrase 2 – biochemical, small-molecule microarray, Alexa647-labelled CAII, profiling panel (AID 1122). As to conditions: CAII-A647 binding fluorescence, higher = more signal.
A short description of test [15]: COS7 lysate on small-molecule microarray, probe aHis, 635 nm (AID 1123).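 Further: z-score combines 667nm fluorescence intensity with signal-to-noise per printed compound spot.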 The conditions noted are these: COS7 cell lysate, fluorescence, higher = more signal.
Test [16] is described as follows: probe aLAP1 signal on lysate-treated microarray – cell lysate, small-molecule microarray, COS7 lysate, primary screen (AID 1124).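 Further: lysate comes from COS7 cells expressing LAP1 and is applied at 0.3 µg/mL; score merges spot fluorescence near 667 nm with signal-to-noise over triplicate slides.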 As to conditions: probe aLAP1, fluorescence, higher = more signal.
Another test relates to Sam68 (KHDRBS1). Briefly: compounds binding KHDRBS1 protein – biochemical, small-molecule microarray, 635 nm fluorescence, primary screen (AID 1125).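 Further: score merges 667 nm channel intensity with signal to noise over triplicate slides.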 As to conditions: higher = more signal.
Test [17] concerns Chordin-like protein 2 (CHRDL2). Briefly: compounds binding chordin-like 2 – biochemical, small-molecule microarray, 635 nm fluorescence, primary screen (AID 1126).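 Further: printed compound slides probed with Chrdl2 protein at 4 µg/mL for 1 h at 4 C; score merges 667 nm emission intensity with signal to noise over three replicate slides.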 As to conditions: fluorescence 635 nm, higher = more signal.
The target of test [18] is Concanavalin-A (Canavalia ensiformis) (UniProt P02866). Put plainly: compounds binding concanavalin A lectin – biochemical, small-molecule microarray, Alexa647 label, 635 nm, artefact control for SMM control protein annotation, primary screen (AID 1127).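 Further: z combines 667 nm emission intensity with signal-to-noise across three replicate slides.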 As to conditions: ConA-A647 binding fluorescence, higher = more signal.
Concanavalin-A (Canavalia ensiformis), sequence (P02866 whole entry, looked up): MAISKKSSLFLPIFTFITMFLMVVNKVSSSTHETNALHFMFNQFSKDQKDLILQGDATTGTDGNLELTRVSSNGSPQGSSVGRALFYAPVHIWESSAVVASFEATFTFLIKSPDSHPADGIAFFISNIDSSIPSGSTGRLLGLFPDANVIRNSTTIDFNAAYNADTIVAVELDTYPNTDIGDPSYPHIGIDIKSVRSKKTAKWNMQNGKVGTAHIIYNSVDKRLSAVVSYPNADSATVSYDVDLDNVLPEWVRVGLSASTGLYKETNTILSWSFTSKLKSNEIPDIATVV

This passage reports composite z-score, z-score and composite Z-score results from PubChem BioAssay.

Activity calls are given as the source filed them.

Alpha-bungarotoxin (Bungarus multicinctus), sequence (P60615 whole entry, looked up): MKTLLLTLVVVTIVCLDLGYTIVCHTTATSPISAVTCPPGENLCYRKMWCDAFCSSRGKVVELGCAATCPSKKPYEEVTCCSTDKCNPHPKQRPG

With `O=C1c2ccccc2[C@](Cc2ccccc2I)(C(=O)NCc2ccccc2)[C@H](c2ccc(CO)cc2)N1C1CCCCC1`, the composite z-score in test [1] was 1.4; in [3], 0.835; in test [4], 1.28; in test [5], 1.08; in [6], -0.0691; in test [7] it was 0.217. Further, the composite z-score was 0.347 in test [8]; 0.616 in test [9]; 0.705 in test [10]; 0.861 with Albumin (Bos taurus); 0.16 in test [12]; -0.0997 in test [13]. The composite z-score is 0.601 in test [14]; 1.21 in [15]; 0.576 in test [16]; 1.12 in the test with Sam68 (KHDRBS1); 0.271 in test [17]; 1.23 in [18]. In test [2], this molecule gave a z-score of -1.93. Also, the composite Z-score in [11] is 0.534 (inactive).

Regarding `CCOC(=CC(=O)OC)CC(O)c1cccc(Cl)c1` (stereo not given), the composite z-score in test [1] is 1.11; in test [3] it was -0.796; in test [4] it was -0.265; in [5], 0.486; in test [6] it was -0.0685; in test [7], -0.156. Moreover, the composite z-score was -0.527 in [8]; 1.36 in [9]; -0.259 in test [10]; 0.451 in the test with Albumin (Bos taurus); -0.17 in test [12]; -0.176 in test [13]. The composite z-score in [14] was 0.606; in test [15], 1.47; in test [16], 0.49; in the test with Sam68 (KHDRBS1), 0.505; in [17], -1.42; in test [18] it was 0.0032. Further, in test [2], the z-score was -2.17. The composite Z-score in test [11] is -0.114 (inactive).

As to `CON(C)C(=O)C=C1C[C@@H](c2cccc(Cl)c2)O[C@@H](c2cccc(Cl)c2)O1`, the composite z-score in test [1] was 0.151; in test [3], 0.158; in test [4], 0.389; in test [5], 0.3; in [6], -0.0704; in test [7], 0.134. For the same molecule, the composite z-score is -0.389 in test [8]; 0.525 in test [9]; 0.764 in test [10]; 0.268 with Albumin (Bos taurus); 0.0897 in test [12]; -0.131 in test [13]. The composite z-score turned out to be 0.628 in test [14]; 0.339 in test [15]; 0.166 in test [16]; 0.474 with Sam68 (KHDRBS1); 0.648 in test [17]; 1.01 in [18]. The molecule further had a z-score in [2] of -3.11. Besides, the composite Z-score in test [11] was 0.294 (inactive).

`CN1C(=O)C2C=CC(C(O)C3CCCCC3)N(N3CCCCC3)C2C1=O` (stereo not given): the composite z-score in test [1] is 1.47; in [3], 0.194; in [4], 0.407; in test [5], -0.331; in test [6], 0.164; in [7], 0.109. Moreover, the composite z-score is 1.31 in [8]; 1.4 in test [9]; 1.66 in [10]; 0.92 with Albumin (Bos taurus); 0.196 in [12]; 0.0019 in test [13]. For the same molecule, the composite z-score is 0.663 in test [14]; 2.48 in [15]; 0.794 in test [16]; 1.3 with Sam68 (KHDRBS1); 0.0449 in test [17]; 0.927 in [18]. For the same molecule, the z-score in test [2] is -0.306. Moreover, the composite Z-score in [11] is 1.56 (inactive).

Consider `COc1ccccc1CN1C(=O)c2ccccc2[C@@H](C(=O)NC(C)C)[C@@H]1c1ccc(CO)cc1`, for which the composite z-score is 0.636 in test [1]; 0.4 in test [3]; 0.301 in [4]; -0.508 in [5]; 0.236 in test [6]; 0.14 in test [7]. Further, the composite z-score in test [8] is -0.637; in test [9], 0.902; in test [10], 1.06; with Albumin (Bos taurus) it was -0.374; in test [12], 0.338; in test [13], 0.103. Moreover, the composite z-score in [14] was determined as 0.535; in test [15], 2.32; in test [16] it was 1.03; with Sam68 (KHDRBS1), 1.33; in [17], 0.565; in test [18] it was 1.16. Also, the z-score in test [2] was -0.861. Further, the composite Z-score in test [11] was -0.0458 (inactive).
